Test results published in PubChem BioAssay (Tox21).
Inconclusive results are not listed. Entries that show only a call come without a potency. Activity calls are given as the source filed them. Unless noted, the call rests on the fitted dose curve; in most records, active means well fitted curve in the direction sought with a large enough effect in the repeat runs; inconclusive means weak or mixed curves; inactive means no such curve, though single readings can be large; an effect the other way counts as inactive or inconclusive.

What was measured:
[1] = qHTS assay to identify small molecule agonists of the peroxisome proliferator-activated receptor delta (PPARd) signaling pathway - cell viability counter screen (AID 743211); further: nearly all actives have a fitted effect of over 55% in size
Procedure, shortened: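 In the same wells used for beta-lactamase reporter measurement, cytotoxicity is scored by CellTiter-Glo. HEK293H PPARd-bla cells receive compound for 17 h at 37C following a 5 h settling period.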

[2] = biological target: Peroxisome proliferator-activated receptor delta (Homo sapiens) (UniProt Q03181); test: qHTS assay to identify small molecule agonists of the peroxisome proliferator-activated receptor delta (PPARd) signaling pathway (AID 743212; calls by dose curve)
Procedure, shortened: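 HEK293H UAS-bla reporter cells, human PPARd system; compounds delivered in DMSO after 5 h plating, then at 37 C. Beta-lactamase FRET read, 2 h RT substrate step.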

[3] = qHTS assay to identify small molecule antagonists of the peroxisome proliferator-activated receptor delta (PPARd) signaling pathway - cell viability counter screen (AID 743213); further: nearly all actives have a fitted effect of over 50% in size
Procedure, shortened: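 PPARd-bla HEK293H cells were treated with compounds plus agonist L165041 (300 nM final) for 17 h at 37 C. Viability was then read in the same wells by CellTiter-Glo luminescence after 30 min at room temperature.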

[4] = biological target: Peroxisome proliferator-activated receptor delta (Homo sapiens) (UniProt Q03181); test: qHTS assay to identify small molecule antagonists of the peroxisome proliferator-activated receptor delta (PPARd) signaling pathway (AID 743215; active means well fitted inhibition curve with a large enough effect in the signal ratio in the repeat runs, not every such curve was filed as active; the % refers to the signal ratio;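 further: cells stimulated with agonist L165041 at 300 nM final during compound exposure; series mostly up to about 62 µM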)
Procedure, shortened: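 PPARd UAS-bla HEK293H cells were pre-incubated 5 h at 37 C, then given test compounds in DMSO plus agonist L165041 (300 nM final). After 17 h at 37 C, beta-lactamase FRET substrate was added; fluorescence read after 2 h at room temperature.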

[5] = biological target: Bile acid receptor (Homo sapiens) (UniProt Q96RI1); test: qHTS assay to identify small molecule antagonists of the farnesoid-X-receptor (FXR) signaling pathway (AID 743217; active means well fitted inhibition curve with a large enough effect in the signal ratio in the repeat runs, not every such curve was filed as active; the % refers to the signal ratio)
Procedure, shortened: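 FXR-UAS-bla HEK 293T cells pre-incubated 5 h at 37 °C, then exposed to compounds with chenodeoxycholic acid (50 uM final) for 16 h at 37 °C. Beta-lactamase reporter read by LiveBLAzer B/G FRET substrate fluorescence after 2 h at room temperature.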

[6] = qHTS assay to identify small molecule agonists of the farnesoid-X-receptor (FXR) signaling pathway - cell viability counter screen (AID 743218); further: nearly all actives have a fitted effect of over 45% in size
Procedure, shortened: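 FXR-UAS-bla HEK 293T cells, plated 5 h at 37 C, were exposed to compounds for 16 h at 37 C. CellTiter-Glo was then added to the same wells as the bla readout; luminescence read after 30 min at room temperature.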

[7] = biological target: Bile acid receptor (Homo sapiens) (UniProt Q96RI1); test: qHTS assay to identify small molecule agonists of the farnesoid-X-receptor (FXR) signaling pathway (AID 743220; active means well fitted activation curve with a large enough effect in the signal ratio in the repeat runs, not every such curve was filed as active; the % refers to the signal ratio)
Procedure, shortened: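 Beta-lactamase reporter under UAS control in GeneBLAzer FXR HEK 293T cells (5000/well) measured with LiveBLAzer FRET substrate after 2 h at room temperature. Compound exposure lasted 16 h at 37C.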

[8] = qHTS assay to identify small molecule antagonists of the farnesoid-X-receptor (FXR) signaling pathway - cell viability counter screen (AID 743221; active means well fitted cell-killing curve with a large enough effect in the repeat runs, not every such curve was filed as active; further: nearly all actives have a fitted effect of over 50% in size)
Procedure, shortened: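 Here viability was scored by luminescence after CellTiter-Glo addition to wells already read for beta-lactamase. Prior treatment: compound plus CDCA (50 uM final), 16 h, 37 C, HEK 293T FXR-bla cells.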

[9] = biological target: Vitamin D3 receptor (Homo sapiens) (UniProt P11473); test: qHTS assay to identify small molecule agonists of the vitamin D receptor (VDR) signaling pathway (AID 743222; calls by dose curve)
Procedure, shortened: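 VDR-bla cells were plated 4 h at 37C/5% CO2, then exposed to compounds in DMSO for 16 h. After LiveBLAzer B/G FRET substrate addition and 2 h at room temperature, beta-lactamase reporter fluorescence was read.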

[10] = qHTS assay to identify small molecule agonists of the vitamin D receptor (VDR) signaling pathway - cell viability counter screen (AID 743224); further: series mostly up to about 63 µM; nearly all actives have a fitted effect of over 50% in size
Procedure, shortened: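 VDR-bla cells were preincubated 4 h at 37C/5% CO2, then exposed to compounds for 16 h. After the 2 h room-temperature bla FRET read, CellTiter-Glo was added to the same wells and luminescence read after 30 min.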

[11] = qHTS assay to identify small molecule antagonists of the vitamin D receptor (VDR) signaling pathway - cell viability counter screen (AID 743225); further: nearly all actives have a fitted effect of over 50% in size
Procedure, shortened: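 Compounds were pinned onto VDR-bla HEK 293T cells together with 1-alpha,25-dihydroxyvitamin D3 at 3 nM final. After 16 h at 37C and 5% CO2 plus the reporter readout, cell viability was measured by CellTiter-Glo luminescence (30 min, room temperature).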

[12] = qHTS assay to identify small molecule agonists of the NFkB signaling pathway - cell viability counter screen (AID 1159515; calls by dose curve; further: series mostly up to about 61 µM; nearly all actives have a fitted effect of over 55% in size)
Procedure, shortened: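 NFkB-bla ME-180 cells, 2,000/well, were plated overnight at 37 C, 5% CO2, then exposed to compounds in DMSO for 5 hr. After the bla FRET read, CellTiter-Glo was added to the same wells; luminescence was read after 30 min at room temperature.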

[13] = qHTS assay to identify small molecule antagonists of the retinoid-related orphan receptor gamma (ROR-gamma) signaling pathway - cell viability counter screen (AID 1159520); further: nearly all actives have a fitted effect of over 50% in size
Procedure, shortened: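 Cytotoxicity was read from cellular ATP (CellTiter-Glo luminescence) after 16 hr at 37 C with 1 uM doxycycline induction. The inducer was added 2 hr after compound transfer to Tet-on ROR gamma CHO cells.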

[14] = biological target: Nuclear receptor ROR-gamma (Homo sapiens) (UniProt P51449); test: qHTS assay to identify small molecule antagonists of the retinoid-related orphan receptor gamma (ROR-gamma) signaling pathway (AID 1159521; further: nearly all actives have a fitted effect of over 50% in size; further: potency means the concentration at half of the fitted maximal effect)
Procedure, shortened: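 Test compounds were applied to Tet-on RORγ CHO cells 2 h ahead of doxycycline hyclate (1 uM final). Luciferase reporter activity was quantified by luminescence after 16 h at 37 C and 5% CO2.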

[15] = qHTS assay to identify small molecule agonists of the AP-1 signaling pathway - cell viability counter screen (AID 1159525; calls by dose curve; further: nearly all actives have a fitted effect of over 55% in size; further: potency means the concentration at half of the fitted maximal effect)
Procedure, shortened: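 Luminescent ATP readout (Cell Titer Glo, 30 min RT), normalised to DMSO and tetra n-octyl ammonium bromide controls. Cells were ME-180 AP-1-bla in 0.5% dialyzed FBS Opti-MEM, with a 5 h, 37 °C compound exposure.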

[16] = qHTS assay to identify small molecule agonists of the AP-1 signaling pathway (AID 1159526; calls by dose curve)
[17] = biological target: Retinoic acid receptor RXR-alpha (Homo sapiens) (UniProt P19793); test: qHTS assay to identify small molecule agonists of the RXR signaling pathway (AID 1159527; calls by dose curve; further: nearly all actives have a fitted effect of over 35% in size)
Procedure, shortened: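 Using 9-cis retinoic acid as the reference agonist, chemicals were tested in HEK 293T cells […] for 16 hr; substrate loading lasted 2 hr at room temperature.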

[18] = biological target: Vitamin D3 receptor (Homo sapiens) (UniProt P11473); test: qHTS assay to identify small molecule antagonists of the vitamin D receptor (VDR) signaling pathway (AID 743223; active means well fitted inhibition curve with a large enough effect in the signal ratio in the repeat runs, not every such curve was filed as active; the % refers to the signal ratio)
Procedure, shortened: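 Inhibition of agonist-driven VDR signalling is scored in VDR-bla cells: 3 nM final 1alpha,25-dihydroxyvitamin D3 plus compound, 16 h at 37C, then beta-lactamase detection by FRET substrate fluorescence after 2 h.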

[19] = qHTS assay to identify small molecule agonists of the endoplasmic reticulum stress response signaling pathway - cell viability counter screen (AID 1159517; calls by dose curve)
Procedure, shortened: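 Cells, HeLa ESRE-bla; density, 1,500/well; dosing, 5 hr at 37 C, 5% CO2; readout, CellTiter-Glo luminescence after 30 min RT.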

Peroxisome proliferator-activated receptor delta (Homo sapiens), sequence (Q03181 whole entry, looked up): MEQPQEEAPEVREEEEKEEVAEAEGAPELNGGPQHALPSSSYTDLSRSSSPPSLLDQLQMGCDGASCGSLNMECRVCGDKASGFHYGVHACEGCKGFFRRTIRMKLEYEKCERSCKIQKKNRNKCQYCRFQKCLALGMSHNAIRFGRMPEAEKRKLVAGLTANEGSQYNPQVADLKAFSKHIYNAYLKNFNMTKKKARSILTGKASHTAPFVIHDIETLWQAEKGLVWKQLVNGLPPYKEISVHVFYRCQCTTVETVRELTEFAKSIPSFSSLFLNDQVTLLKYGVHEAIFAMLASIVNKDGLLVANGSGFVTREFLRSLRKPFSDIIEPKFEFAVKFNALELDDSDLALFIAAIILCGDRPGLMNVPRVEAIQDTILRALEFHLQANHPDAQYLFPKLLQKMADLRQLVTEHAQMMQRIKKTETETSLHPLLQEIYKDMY
Vitamin D3 receptor (Homo sapiens), sequence (P11473 whole entry, looked up): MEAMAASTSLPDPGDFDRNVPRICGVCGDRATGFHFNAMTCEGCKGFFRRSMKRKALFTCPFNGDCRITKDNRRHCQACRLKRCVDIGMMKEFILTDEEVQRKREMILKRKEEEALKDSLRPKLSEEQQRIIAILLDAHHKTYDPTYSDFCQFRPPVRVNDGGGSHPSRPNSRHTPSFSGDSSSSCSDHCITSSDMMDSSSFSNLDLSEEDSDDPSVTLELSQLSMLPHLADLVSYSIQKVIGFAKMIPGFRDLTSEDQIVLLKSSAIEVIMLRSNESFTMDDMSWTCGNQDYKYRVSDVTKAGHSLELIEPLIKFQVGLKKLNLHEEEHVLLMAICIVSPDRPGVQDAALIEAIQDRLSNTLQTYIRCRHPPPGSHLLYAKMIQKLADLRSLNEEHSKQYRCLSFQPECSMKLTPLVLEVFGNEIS
Retinoic acid receptor RXR-alpha (Homo sapiens), sequence (P19793 whole entry, looked up): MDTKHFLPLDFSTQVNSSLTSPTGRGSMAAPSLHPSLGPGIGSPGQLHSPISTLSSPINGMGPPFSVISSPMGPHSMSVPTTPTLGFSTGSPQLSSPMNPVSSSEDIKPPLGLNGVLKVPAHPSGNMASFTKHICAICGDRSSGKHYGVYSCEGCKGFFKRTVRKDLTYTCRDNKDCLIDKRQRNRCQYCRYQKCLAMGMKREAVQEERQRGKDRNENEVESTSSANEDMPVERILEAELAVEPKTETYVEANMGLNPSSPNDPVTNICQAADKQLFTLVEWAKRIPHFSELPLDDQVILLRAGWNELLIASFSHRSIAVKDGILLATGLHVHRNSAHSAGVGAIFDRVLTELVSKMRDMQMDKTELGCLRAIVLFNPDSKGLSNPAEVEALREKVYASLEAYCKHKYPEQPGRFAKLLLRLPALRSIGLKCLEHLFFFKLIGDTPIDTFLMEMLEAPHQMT
Bile acid receptor (Homo sapiens), sequence (Q96RI1 whole entry, looked up): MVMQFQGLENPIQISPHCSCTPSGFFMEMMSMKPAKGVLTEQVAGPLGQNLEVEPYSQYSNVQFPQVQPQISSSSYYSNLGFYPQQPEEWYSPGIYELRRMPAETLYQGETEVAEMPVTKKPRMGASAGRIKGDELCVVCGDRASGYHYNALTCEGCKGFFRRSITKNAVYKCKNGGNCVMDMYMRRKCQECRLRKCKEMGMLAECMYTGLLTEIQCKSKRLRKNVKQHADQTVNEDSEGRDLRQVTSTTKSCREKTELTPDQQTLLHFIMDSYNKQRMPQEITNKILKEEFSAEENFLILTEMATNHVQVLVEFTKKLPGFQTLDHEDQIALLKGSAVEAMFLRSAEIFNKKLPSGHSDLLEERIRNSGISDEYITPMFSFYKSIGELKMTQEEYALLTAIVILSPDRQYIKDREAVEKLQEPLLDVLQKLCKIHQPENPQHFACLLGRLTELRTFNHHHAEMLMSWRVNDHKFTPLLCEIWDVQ

Compound | Potency [1] | Potency [2] | Potency [3] | Potency [4] | Potency [5] | Potency [6] | Potency [7] | Potency [8] | Potency [9] | Potency [10] | Potency [11] | Potency [12] | Potency [13] | Potency [14] | Potency [15] | Potency [16] | Potency [17] | Potency [18] | Potency [19]
CC(C)CCOC(=O)/C=C/c1ccccc1 | inactive | inactive | inactive | inactive | inactive | inactive | inactive | inactive | inactive | inactive | inactive | inactive | inactive | inactive | inactive | inactive | inactive | – | –
CN1CCN2c3ccccc3Cc3ccccc3C2C1 (stereo not given) | – | – | – | – | – | inactive | – | – | inactive | inactive | inactive | inactive | inactive | inactive | inactive | – | inactive | – | –
Cc1cccc(C)c1NC(=O)c1ccc(N)cc1 | inactive | inactive | inactive | – | – | inactive | – | inactive | inactive | – | inactive | inactive | inactive | inactive | inactive | inactive | inactive | – | –
CCCCCCCC/C=C\CCCCCCCCN | inactive | inactive | – | – | – | inactive | – | inactive | inactive | – | – | inactive | – | inactive | inactive | inactive | inactive | – | –
CCCC(=O)OCCc1ccccc1 | inactive | inactive | inactive | inactive | – | inactive | – | – | inactive | inactive | inactive | inactive | inactive | inactive | inactive | inactive | inactive | – | –
CC(C)(C)NSc1nc2ccccc2s1 | inactive | – | inactive | inactive | – | – | – | inactive | – | inactive | – | inactive | inactive | inactive | inactive | – | – | – | –
CC/C=C\CCCCCO | inactive | inactive | inactive | inactive | – | inactive | – | inactive | – | inactive | – | inactive | inactive | – | inactive | inactive | – | – | –
CCc1ccc(Br)cc1 | inactive | inactive | inactive | inactive | inactive | – | inactive | inactive | inactive | inactive | inactive | inactive | inactive | inactive | inactive | inactive | inactive | inactive | –
Cc1nc2n(c(=O)c1CCN1CCC(c3noc4cc(F)ccc34)CC1)CCCC2 | inactive | inactive | inactive | inactive | – | inactive | – | inactive | – | inactive | inactive | inactive | inactive | – | inactive | inactive | inactive | – | –
CC(N=C(NC#N)Nc1ccncc1)C(C)(C)C (stereo not given) | inactive | – | inactive | – | inactive | – | inactive | inactive | – | inactive | – | inactive | inactive | inactive | inactive | inactive | inactive | – | –
[Cu+] | inactive | inactive | inactive | inactive | – | inactive | – | inactive | – | – | inactive | inactive | – | – | inactive | – | inactive | – | inactive
[Cl][Pt-2]([Cl])([Cl])[Cl] | inactive | inactive | inactive | inactive | inactive | inactive | inactive | inactive | inactive | – | – | inactive | – | inactive | inactive | – | – | – | inactive
CC1=Nc2ccccc2C1(C)C | inactive | inactive | inactive | inactive | – | inactive | – | inactive | inactive | inactive | – | inactive | – | 17.2 µM (active) | inactive | – | – | – | inactive
CCO[Si](OCC)(OCC)OCC | inactive | – | inactive | – | – | inactive | – | inactive | inactive | inactive | inactive | inactive | inactive | inactive | inactive | inactive | – | inactive | –
O=C(O)c1cccc(C(F)(F)F)c1 | inactive | inactive | inactive | inactive | – | inactive | – | inactive | inactive | inactive | inactive | inactive | inactive | – | inactive | inactive | – | – | –
CCCCCC(C)OC(=O)COc1ccc(Cl)c2cccnc12 (stereo not given) | – | inactive | – | – | – | inactive | inactive | inactive | – | – | – | inactive | – | inactive | 34.7 µM (active) | – | – | inactive | inactive
Cc1ccc(O)c(O)c1 | – | – | – | inactive | – | inactive | inactive | inactive | – | – | inactive | inactive | – | – | inactive | inactive | inactive | – | inactive
CC1=CCC(=C(C)C)CC1 | inactive | – | inactive | – | – | inactive | – | inactive | – | inactive | – | inactive | inactive | – | inactive | inactive | inactive | – | –
CCCCCCOC(=O)C(C)CC (stereo not given) | inactive | – | inactive | inactive | inactive | inactive | inactive | inactive | – | inactive | – | inactive | inactive | inactive | inactive | inactive | inactive | – | –
